Most compounds without a hit are left out; they make up all but 4% or so of the library.
Peg3 prom inh = Peg3 promoter activity inhibition; hit rate 1.7% among 360,000; inhibition, % at 20 µM; AID 588405; HeLa PEG-Prom luciferase reporter, luminescence, overnight;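 active means inhibition of at least 50% at 20 µM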
HIF-2a block = inhibitors of HIF-2a | hit rate 0.72% among 360,000 | inhibition, % at 18.8 µM | AID 624352 | 786-0 RCC cells HIF-2a reporter, luciferase luminescence, overnight;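 active means inhibition of the luminescence signal of 40% or more relative to plate controls, in a single-dose primary screen at 18.75 µM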
TROY NFkB inh = inhibitors of TROY-dependent NF-kB signaling; AID 1347056; hit rate 0.98% among 360,000; Q293 LMP1-TROYcd NF-kB luciferase reporter, 4 h; inhibition, % at 10 µM;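 active means compounds whose plate-normalised and pattern-corrected inhibition of the luciferase reporter signal at the single screening dose is 50% or more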
KKLEB tox = reduces viability of KKLEB cystic fibrosis airway cells; KKLEB CF airway cells viability, ATPlite luminescence, overnight; active compounds read low; cells stimulated with P. aeruginosa culture filtrate; AID 602141; hit rate 0.36% among 360,000; activity change (cytotoxicity), % at 5 µM;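 active means corrected activity change at or below -50% at 5 µM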
TWEAK-Fn14 inh = blocks TWEAK-Fn14 interaction in a reporter cell assay | hit rate 2% among 360,000 | TWEAK-stimulated Fn14 reporter cells, luciferase luminescence, 8 h | inhibition, % at 10 µM; in the data active means inhibition above about 50%
CF NFkB inh = blocks PAF-induced NF-kB reporter in cystic fibrosis cells; KKLEB NF-kB-GFP reporter, GFP fluorescence overnight; hit rate 0.86% among 360,000; inhibition, % at 5 µM;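 active means at least 50% inhibition at 5 µM, scaled per plate between neutral and stimulator controls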;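 further: PAF is a Pseudomonas aeruginosa culture filtrate used as stimulus; plate controls were PAF-stimulated DMSO wells for no effect and unstimulated DMSO wells for full effect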
* = called active by the depositor; / = not tested or not shown.

SMILES | Peg3 prom inh | HIF-2a block | TROY NFkB inh | KKLEB tox | TWEAK-Fn14 inh | CF NFkB inh
Cc1ccc(O)c(C(=O)C=Cc2ccccc2)c1 | -6 | -14 | -24 | 2 | 54* | -8
Nc1c(N(CCC2=CCCCC2)C(=O)COc2ccc(F)cc2)c(=O)[nH]c(=O)n1Cc1ccccc1 | 97* | 0 | 8 | -8 | 11 | 11
N#Cc1cc(NC(=O)c2ccc(Cl)cc2)ccc1Sc1ccccc1 | 42 | -131 | 50* | -39 | 64* | 39
O=C(CCCOc1ccc(Cl)cc1Cl)NCCCO | -19 | -26 | 0 | -6 | -23 | 16
O=C(Cc1ccccc1)Nc1ccc2[nH]ncc2c1 | -20 | -27 | 6 | -3 | 11 | 14
COc1cccc(Nc2nc(NCC3CCCO3)c3ccccc3n2)c1 (configuration not stated) | 24 | -2 | 43 | -17 | 88* | -12
Cn1c(SCC(=O)NCCC2=CCCCC2)nnc1C(F)(F)F | 3 | -11 | 11 | 19 | -7 | -4
CC1(C)Cc2c(cnn2-c2cccc(F)c2)C(NC(=O)CCN2CCCC2=O)C1 (configuration not stated) | -12 | -4 | -4 | 10 | 5 | 12
COc1ccc(N2C(=O)CC(Sc3nnnn3-c3ccc(F)cc3)C2=O)cc1 (configuration not stated) | 114* | 0 | -7 | -2 | -12 | 27
CNS(=O)(=O)c1ccc2c(c1)oc(=O)c1cc(S(=O)(=O)NC)ccc12 | 14 | 14 | -20 | 10 | 5 | -5
CCN(CC)c1ccc(C(=O)N/N=C(\C)c2ccc(OC)c(OC)c2)cc1 | 10 | -2 | 5 | -7 | -1 | 12
CC(C)n1ncc2c(C(=O)Nc3cccc(C#N)c3)cc(C3CC3)nc21 | 43 | 13 | 59* | 14 | 54* | 20
CC[C@]12c3[nH]c4cc(CCC(=O)N(C)C)ccc4c3CCN1C(=O)[C@@H](CC(=O)NCC13CC4CC(CC(C4)C1)C3)C[C@@H]2C(=O)N1CCN(C(=O)c2ccco2)CC1 | -10 | -22 | -2 | 11 | 96* | -113
CCn1c(CNC(=O)c2cccnc2)cc2ccccc21 | 74* | 18 | 10 | 5 | 4 | -1
CSc1n[nH]c2nc3c(c(=O)n12)C1(CCCCC1)Cc1ccccc1-3 | -10 | -3 | 18 | 12 | 8 | -45
COc1ccccc1-c1noc(-c2ccncc2)n1 | -179 | -158 | -39 | -4 | 1 | 5
O=C(Cn1nnc(-c2ccc(CN3CCOCC3)cc2)n1)Nc1nc(-c2ccccc2)cs1 | -38 | -112 | 32 | -51* | 14 | -24
C[C@H]1COC2=C1C(=O)C(=O)c1c2ccc2c1CCCC2(C)C | 48 | -50 | 31 | -3 | 36 | 57*
CC1Oc2ccccc2C=C1/C=N/NC(=O)[C@@H](C)NC(=O)OC(C)(C)C (some centres not stated) | 17 | 13 | 66* | 2 | 26 | 13
CCc1ccc(-c2nn(-c3ccccc3)cc2C2SCC(=O)N2Cc2ccco2)cc1 (configuration not stated) | 16 | 5 | 1 | 20 | 53* | 0
Cc1ccc(C(=O)c2oc3ccc(Cl)cc3c2NC(=O)CN2CCN(C)CC2)cc1 | 107* | -50 | -108 | -12 | -101 | 13
O=C(CC1C[C@H](C(=O)N2CCOCC2)[C@@]2(CCC3CCCC3)c3[nH]c4ccccc4c3CCN2C1=O)NCc1cccc(C(F)(F)F)c1 (some centres not stated) | 90* | 13 | 26 | -35 | 38 | 35
Cc1noc(C)c1COc1ccc(C(=O)OCC(=O)Nc2ccc(S(N)(=O)=O)cc2)cc1 | -22 | 3 | -3 | 5 | -4 | -2
Cc1cc(C(=O)CSc2nnnn2C)c(C)n1-c1ccc2c(c1)OCCO2 | -214 | -198 | 52* | 6 | 22 | -3
Cc1ccc(SSc2cc(C)ccc2N)c(N)c1 | -184 | -179 | 43 | -19 | 58* | -13
SMILES | Peg3 prom inh | HIF-2a block | TROY NFkB inh | KKLEB tox | TWEAK-Fn14 inh | CF NFkB inh
CC(C)OCCCN1CC(=O)N2[C@@H](Cc3c([nH]c4ccccc34)C2(C)C)C1=O | -6 | 10 | -11 | 4 | -21 | 4
Cc1cc(NC2=CC(=O)C(=O)c3ccccc32)no1 | -10 | -119 | -42 | -42 | -4 | 86*
CCOCCCNC(=O)C(NC(=O)CNC(C)=O)c1ccc(C)cc1 (configuration not stated) | 11 | 7 | -10 | -10 | 73* | -7
Cc1nc2ccc(NC(=O)c3cccs3)cc2c(=O)n1Cc1ccc(Cl)cc1 | 22 | -66 | 70* | -4 | 83* | -8
COc1ccc(NC(=O)/C(C#N)=C/c2cc(C)n(-c3ccc(N4CCOCC4)c([N+](=O)[O-])c3)c2C)cc1 | 19 | 4 | 38 | -11 | 79* | 11
O=C(Nc1nc2ccccc2[nH]1)c1ccc(Cl)cc1 | -77 | -54 | 28 | -30 | 69* | -18
c1ccc(-c2cn3c(n2)-c2ccccc2C3)cc1 | -6 | -8 | 33 | -29 | 72* | -3
CCN(CC)S(=O)(=O)c1cccc(C(=O)Nc2nc3cc4c(cc3s2)OCCO4)c1 | -11 | -116 | 61* | 13 | 95* | 16
COc1ccc(/C=N/Nc2nc(Nc3ccccc3)nc(N3CCCCC3)n2)c(OC)c1 | -20 | -18 | -19 | -9 | 8 | -11
c1ccc(Cn2c(-c3ccco3)nc3nc4ccccc4nc32)cc1 | -255 | -239 | 5 | 4 | -8 | -3
CNC(=O)/C(C#N)=C/c1cccc(Oc2ccccc2)c1 | -45 | 13 | -80 | 4 | 53* | 0
COc1cc(/C=C2/SC(=S)N(Cc3ccccc3)C2=O)cc(Cl)c1O | 48 | -8 | 51* | -5 | 65* | -204
CCC(=O)Nc1ccc2oc(-c3cccc(C)c3)nc2c1 | -64 | -42 | 29 | -17 | 74* | 2
O=[N+]([O-])c1ccc(O)c(C=Nc2cccc3ccccc23)c1 | 3 | 1 | 36 | 8 | 39 | 6
COc1ccccc1CNC(=O)CCCC(=O)n1ncc2cc(C)ccc21 | -14 | -73 | -30 | 6 | 1 | -20
O=C1C2C3CC4C5C3C1C5C1(SCCS1)C42 (configuration not stated) | -7 | 3 | 3 | -10 | -10 | -5
Cc1nnc(NC(=O)C2CC(=O)N(c3ccc4c(c3)OCCO4)C2)s1 (configuration not stated) | 0 | 18 | 2 | -15 | 26 | -4
Cn1c(/N=C/c2ccc3c(c2)OCO3)nc2ccccc21 | 4 | -29 | -13 | 4 | 6 | 1
Cc1cc(C(=O)CN2C(=O)C3CC=CCC3C2=O)c(C)n1-c1ccccc1 (configuration not stated) | -228 | -94 | -15 | -8 | 56* | -4
NC(Cc1ccc(C(F)(F)F)cc1)c1csc(Nc2ccccn2)n1 (configuration not stated) | 105* | 1 | -10 | -7 | 2 | -3
Cc1nn(C)c(Cl)c1CN1CCC(CO)(CC2CCCCO2)CC1 (configuration not stated) | 2 | 7 | 1 | 1 | -28 | 1

Screening results from PubChem.
